# Source: PubChem BioAssay (National Center for Advancing Translational Sciences (NCATS))
# TDP1 cell noCPT: qHTS for Inhibitors of human tyrosyl-DNA phosphodiesterase 1 (TDP1): qHTS in cells in absence of CPT | DT40 Tdp1-/- hTDP1 cells, no CPT, ATP luminescence, 48 h | Potency, µM (highest dose often 46.2 µM), for inactives: at the top dose activity change, negative = growth inhibition, usual class: inhibitors | actives 15% (n = 420,000) | AID 686978, 2013; note: potency is the fitted concentration of half-maximal effect; nearly all actives have a fitted effect of over 55% in size
#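 Growth of hTDP1-complemented DT40 Tdp1-knockout cells is measured by ATP luminescence after at least 48 hr compound exposure at 37 °C, with DMSO substituting for the 20 nM CPT used in the parallel screen.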
# IL-1B inflam inh: inhibitors of inflammasome signaling (IL-1 beta secretion); THP-1 LPS/ATP IL-1B secretion, AlphaLISA, 16 h; active compounds read low; actives 4.7% (n = 360,000); activity change, % at 57.5 µM; in the data active = activity change below about -50%; inconclusive = mostly about -30% to -49%
#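 THP-1 cells pretreated 1 hr with compounds (up to 57.5 uM final), then stimulated with LPS (250 ng/mL final) plus ATP (1.25 mM final); secreted IL-1B measured by AlphaLISA after 16 hr, decreased signal indicating inhibition.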
# TDP1 cell CPT: growth inhibition of DT40 Tdp1-/-;hTDP1 cells with camptothecin (screen for TDP1 inhibitors); chicken DT40 Tdp1-/-;hTDP1 cells + 20 nM CPT, ATP luminescence, 48 h; Potency, µM (doses to about 46.2 µM), for inactives: at the highest dose activity change, negative = growth inhibition, hits mostly inhibitors; actives 12% (n = 420,000); note: potency is the fitted concentration of half-maximal effect; nearly all actives have a fitted effect of over 55% in size
#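 Cell growth measured by CellTiter-Glo luminescence after a minimum 48 h, 37 C compound exposure with 20 nM CPT in Tdp1-knockout DT40 cells stably expressing hTDP1, seeded 400/well; qHTS titration format.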
# HT1080NT lethal: kills 2HG-producing HT-1080-NT fibrosarcoma cells; HT-1080-NT fibrosarcoma viability, CellTiter-Glo ATP luminescence, 48 h; actives 1.6% (n = 360,000); Potency, µM (highest dose often 46.1 µM), without a hit: at the highest dose activity, negative = less viability, actives largely listed as cytotoxic;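 note: NT is the 2HG producing partner of a matched IDH1 knockdown line; potency is the fitted concentration of half-maximal effect; 0% = DMSO-treated cells and -100% = media-only wells without cells; nearly all actives have a fitted effect of over 55% in size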
#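 Compounds were tested in concentration-response format on HT-1080-NT cells for 48 hours at 37 degrees C. Cell viability came from CellTiter-Glo luminescence; curves were classified by r2, response magnitude and activity.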
# HT1080 IDH1KD tx: kills HT-1080 cells with IDH1 knockdown; HT-1080 IDH1 knockdown viability, ATP luminescence, 48 h; actives 2% (n = 360,000); Potency, µM (series often up to 46.1 µM), for inactives: top-dose activity, negative = toxicity, hits mostly cytotoxic; AID 686971;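 note: potency is the fitted concentration of half-maximal effect; 0% = DMSO wells and -100% = cell-free medium wells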
#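 Viability of IDH1-knockdown HT-1080 fibrosarcoma cells was assessed by CellTiter-Glo after 48 h at 37 °C with titrated compound; concentration-effect curves were classified by fit quality and response size.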
# An asterisk follows results filed as active; ? = inconclusive; nt = no result shown; [ ] = dose if it differs, or a comment. Sampled rows, rich in hits. Any-hit rate of the full collection: about 19%. Unless noted, calls come from the whole dose curve; as a rule, active = well fitted curve in the direction sought with a large enough effect; inconclusive = small, poorly fitted or top-dose-only effect, or another doubt; inactive = no such curve, though single readings can be large; an effect the other way counts as inactive or inconclusive. Unless noted, % is set by controls: 0 for no effect and ±100 for the full control effect.
SMILES,TDP1 cell noCPT,IL-1B inflam inh,TDP1 cell CPT,HT1080NT lethal,HT1080 IDH1KD tx
CCOC(=O)/C(C#N)=C(\O)c1ccc(NC(=O)c2ccc([N+](=O)[O-])cc2)cc1,0%,17,-26%,4%,2%
CN(CCCNC(=O)c1ccc(CS(=O)c2ccc(Br)cc2)o1)Cc1ccccc1 (centres undefined),22%,0,-13%,11%,14%
COc1ccc(NC(=S)Nc2ccc(Oc3ccccc3)cc2)cc1,?,-23,23µM*,-6%,-8%
CCOc1ccccc1OCCOCCOc1ccccc1[N+](=O)[O-],10µM*,18,-27%,2%,1%
COc1ccc2c(c1)cc(C(=O)N[C@@H](Cc1ccccc1)C(=O)O)n2C,-24%,6,0%,3%,1%
Cc1ccc(NC(=O)Cn2cnc3onc(-c4ccc(F)cc4)c3c2=O)c(Cl)c1,-27%,nt,-22%,nt,nt
S=C(NCCC(c1ccccc1)c1ccccc1)Nc1cccc(Cl)c1,15µM*,0,?,?,?
COc1ccc(-c2cc(OC(=O)c3ccccc3C)c3c(C)oc(C)c3c(=O)c2)cc1,16µM*,nt,?,nt,nt
Cc1cccc(N2CCN(C(=O)CNC(=O)Cc3ccccc3)CC2)c1C,?,-5,?,-1%,-10%
CCCCN1C(=N)N([C@@H](C)CN2CCC[C@H]2CN2C(N)=NC[C@@H]2Cc2ccccc2)C[C@H]1[C@H](C)CC,?,-17,?,?,6%
Cc1cc(NCCCn2ccnc2)n2nc(-c3ccc(Cl)cc3)cc2n1,?,-65*,-22%,-1%,-13%
CC(=NNC(=O)c1ccncc1)c1ccc(O)cc1O,7.3µM*,109,?,-18%,?
CC(=O)Nc1ccccc1-c1nc(CNC(=O)c2cc(C)ccc2C)c(C)o1,-4%,nt,2%[9.04 µM],nt,nt
CCc1nc(SC)ncc1C(=O)N1CCN(c2cc(C)ccc2C)CC1,15µM*,nt,-25%,nt,nt
CN1CCc2c(sc3nc(SCC(=O)N4CCOCC4)nc(N)c23)C1,18µM*,-21,23µM*,-18%,1%
C=CCN1C2CCCC1CC(NC(=S)Nc1ccc(Cl)cc1)C2 (centres undefined),?,-5,23µM*,-25%,-9%
Cc1ccc(C)c(S(=O)(=O)NCc2ccc(C(=O)N3CCC(Cc4ccccc4)CC3)cc2)c1,?,-57*,?,?,?
O=C1Nc2ccc(Br)cc2/C1=C/C1CC=CCC1 (centres undefined),?,-99*,18µM*,?,21µM*
Cc1oc2ncnc(N3CCCCC3)c2c1C(=O)N1CCN(c2ccc(Cl)cc2)CC1,?,nt,-19%,nt,nt
Cc1cc(C(=O)NC2CCCCC2C)c2ccccc2n1 (centres undefined),-6%,37,-15%,-6%,3%
CC1(C(=O)NCc2cccc3ccccc23)CCN1C(=O)Cc1ccc(-c2ccccc2)cc1 (centres undefined),?,-104*,?,18µM*,?
COc1cc(C(=O)Nc2nnc(CC(=O)NCc3ccccc3)s2)cc(OC)c1OC,-15%,6,5%,3%,-10%
Cc1cc(C(=O)N/N=C/c2cccnc2)c2ccccc2n1,?,40,?,?,?
CN(CC(=O)Nc1cc(S(=O)(=O)N2CCCC2)ccc1Cl)Cc1nc2ccccc2c(=O)[nH]1,21µM*,0,?,-5%,-8%
COc1cc(/C=C2\CC(C(C)(C)C)C/C(=C\c3cc(OC)c(OC)c(OC)c3)C2=O)cc(OC)c1OC (centres undefined),9.2µM*,-98*,15µM*,12µM*,5.8µM*
SMILES,TDP1 cell noCPT,IL-1B inflam inh,TDP1 cell CPT,HT1080NT lethal,HT1080 IDH1KD tx
COc1ccc(C2CC=C(C(C)=O)CN2S(=O)(=O)c2ccc(Cl)cc2)cc1 (centres undefined),16µM*,-22,16µM*,-14%,?
Cc1cc(C(F)F)n2nc(C(=O)Nc3ccc(C(C)C)cc3)nc2n1,-30%,nt,-17%,nt,nt
O=C(NCCCN1CCOCC1)c1cc(-c2ccc(Cl)s2)nc2ccccc12,?,-78*,?,-17%,-22%
CCOc1ccc(NC(=O)C2=NN(c3ccccc3)C(=O)CC2)cc1S(=O)(=O)N1CCCCC1,?,-10,?,-12%,0%
O=C(OCC(=O)N1N=C(c2ccc(Cl)cc2)CC1c1ccco1)c1ccco1 (centres undefined),?,-3,-30%,-10%,-16%
COc1ccc(C2c3cc(OC)c(OC)cc3CC(=O)N2c2ccc(C)c(F)c2)cc1 (centres undefined),3.7µM*,nt,3.3µM*,nt,nt
COc1cccc(NC(=O)c2sc3ncn(CC(=O)N4CCN(c5ccccn5)CC4)c(=O)c3c2C)c1,?,-8,18µM*,-3%,-6%
CC1CC(C)CN(C(=O)C(C)N2CCN(S(=O)(=O)c3ccc(C(F)(F)F)cc3)CC2)C1 (centres undefined),?,-15,?,-1%,1%
CC(C)Cc1nnc(NC(=O)c2ccncc2)s1,3%,0,-8%,12%,-5%
O=C(CCc1ccccc1)Nc1nc2c(F)cc(F)cc2s1,13µM*,-3,?,2%,-4%
CCNC(=O)C1CN(S(=O)(=O)c2ccccc2)CCN1S(=O)(=O)c1ccccc1 (centres undefined),-19%,-6,1%,-2%,9%
O=C1c2oc3ccccc3c(=O)c2C(c2cccc(O)c2)N1Cc1ccc(F)cc1 (centres undefined),21µM*,nt,?,nt,nt
CCOC(=O)c1ccc(N2C(=O)c3n[nH]c(C)c3C2c2ccccc2OC)cc1 (centres undefined),18µM*,nt,16µM*,nt,nt
COc1cc2c(cc1NC(=O)C(C)OC(=O)c1ccc(S(=O)(=O)Nc3ccccc3Cl)cc1)oc1ccccc12 (centres undefined),18µM*,0,23µM*,-9%,0%
CCC(CC)C(=O)Nc1cccc(-c2ccc3nncn3n2)c1,-25%,19,0%,0%,5%
Cc1ccccc1-n1c(SCC(=O)c2c(N)n(C)c(=O)n(C)c2=O)nc2sc3c(c2c1=O)CCCC3,23µM*,10,18µM*,-3%,-22%
O=C(c1ccc(CNc2c(N3CCCC3)c(=O)c2=O)cc1)N1CCc2ccccc2C1,?,7,?,12%,-2%
CC1CCC(C(C)C)C(OC(=O)COC(=O)c2ccc(=O)[nH]c2)C1 (centres undefined),?,28,-29%,-30%,-24%
